We go through 8 compounds from PubChem BioAssay (EPA / NIEHS).

Results filed as inconclusive are left out. Activity calls are given as the source filed them. The calls were made as follows: active = hit-call score of the fitted dose curve at least 0.9, where 1 is the maximum; inconclusive = response in the unintended direction; inactive = score below 0.9.

Experiment [1] has as its target human Adrenergic, Beta 3 Receptor (Adrb3), ADRB3 (gene 155) (UniProt P13945). The experiment can be described thus: NVS_GPCR_hAdrb3: NovaScreen (NVS) G Protein-Coupled Receptor Assay for human Adrenergic, Beta 3 Receptor (Adrb3) (AID 2283262). In a few lines:
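Membranes from SK-N-MC cells pretreated with isoproterenol and 8-bromo-cAMP were used in a radioligand competitive displacement binding assay. Binding was read by filter-based scintillation counting 1 hour after dosing. Primary screening was in duplicate at 25 uM, with concentration series in follow-up.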

Experiment [2] addresses human Adrenergic, Alpha 2A Receptor (Adra2A), ADRA2A (gene 150) (UniProt P08913). The experiment can be described thus: NVS_GPCR_hAdra2A: NovaScreen (NVS) G Protein-Coupled Receptor Assay for human Adrenergic, Alpha 2A Receptor (Adra2A) (AID 2283257). In a few lines:
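Radioligand filter-binding was run on HT29-derived membranes, cell-free, read by scintillation counting 1 h after dosing. Primary screening was in duplicate at 25 uM, with concentration series in follow-up. Loss of signal versus DMSO indicates displacement.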

The target in experiment [3] is human Adrenergic, Beta 1 Receptor (Adrb1), ADRB1 (gene 153) (UniProt P08588). The experiment can be described thus: NVS_GPCR_hAdrb1: NovaScreen (NVS) G Protein-Coupled Receptor Assay for human Adrenergic, Beta 1 Receptor (Adrb1) (AID 2283258). The essentials:
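Cell-free radioligand displacement on receptor from human neuroepithelioma cells; 2 h after dosing, filter-based scintillation counting. Primary screen in duplicate at 25 uM, actives retested in concentration series; loss of signal vs DMSO baseline.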

Experiment [4] has as its target human Adrenergic, Alpha 2c Receptor (Adra2C), ADRA2C (gene 152) (UniProt P18825). The experiment is described as follows: NVS_GPCR_hAdra2C: NovaScreen (NVS) G Protein-Coupled Receptor Assay for human Adrenergic, Alpha 2c Receptor (Adra2C) (AID 2283259). In a few lines:
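Radioligand binding on Sf9-expressed receptor membranes, 1 h after chemical dosing, filter-based scintillation read-out. Loss of binding fitted positively versus DMSO; primary duplicate screen at 25 uM, actives retested in concentration series.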

In experiment [5] the target is Beta-2 adrenergic receptor (Homo sapiens) (UniProt P07550). The experiment can be described thus: NVS_GPCR_hAdrb2: NovaScreen (NVS) G Protein-Coupled Receptor Assay for human Adrenergic, Beta 2 Receptor (Adrb2) (AID 2283261). The essentials: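 Filter-based radioligand binding using receptor prepared from CHO cells, 1 h incubation, scintillation counting. Primary screen in duplicate at 25 uM, actives retested in concentration series; loss of binding relative to DMSO.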

Experiment [6] concerns the target human Dopamine Receptor D4.4 (DRD4.4), DRD4 (gene 1815) (UniProt P21917). The experiment can be described thus: NVS_GPCR_hDRD4.4: NovaScreen (NVS) G Protein-Coupled Receptor Assay for human Dopamine Receptor D4.4 (DRD4.4) (AID 2283264). In a few lines: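 Radioligand displacement on human DRD4.4 from CHO-derived membranes, 1 hour incubation, bound counts read by filtration and scintillation. Primary screen in duplicate at 25 uM; actives followed up in concentration series.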

Experiment [7] deals with human Endothelin Receptor Type A (ETA), EDNRA (gene 1909) (UniProt P25101). The experiment is described as follows: NVS_GPCR_hETA: NovaScreen (NVS) G Protein-Coupled Receptor Assay for human Endothelin Receptor Type A (ETA) (AID 2283265). In a few lines:
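Cell-free radioligand displacement using SH-SY5Y-derived protein, 3 h incubation, filter-based scintillation counting. Primary screen in duplicate at 25 uM; actives then run in concentration-response up to 50 uM; loss of binding fitted versus DMSO.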

Experiment [8] deals with human Dopamine Receptor D2 (DRD2), DRD2 (gene 1813) (UniProt P14416). The experiment can be described thus: NVS_GPCR_hDRD2s: NovaScreen (NVS) G Protein-Coupled Receptor Assay for human Dopamine Receptor D2 (DRD2) (AID 2283266). The essentials: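 Radioligand displacement used human DRD2 membranes extracted from CHO cells and was read by filter-based scintillation counting after 1.5 hours. Primary screening was in duplicate at 25 uM. Loss of signal versus DMSO was fitted, with concentration series in follow-up.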
Chain of human Dopamine Receptor D2 (DRD2), DRD2 (gene 1813) (P14416 whole entry, looked up): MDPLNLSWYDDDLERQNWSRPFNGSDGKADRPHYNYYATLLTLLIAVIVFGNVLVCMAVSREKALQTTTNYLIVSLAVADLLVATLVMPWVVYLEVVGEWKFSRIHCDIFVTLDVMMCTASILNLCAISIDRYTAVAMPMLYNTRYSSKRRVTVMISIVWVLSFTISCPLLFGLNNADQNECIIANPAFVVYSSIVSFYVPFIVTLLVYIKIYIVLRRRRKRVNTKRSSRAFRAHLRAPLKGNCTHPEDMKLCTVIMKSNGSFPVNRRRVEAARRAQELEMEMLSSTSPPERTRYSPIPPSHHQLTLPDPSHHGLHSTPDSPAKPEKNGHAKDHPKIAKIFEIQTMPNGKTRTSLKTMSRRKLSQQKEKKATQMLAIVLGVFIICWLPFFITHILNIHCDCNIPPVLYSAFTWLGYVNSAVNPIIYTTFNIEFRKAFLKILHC

In experiment [9] the target is human Histamine 1 Receptor (H1), HRH1 (gene 3269) (UniProt P35367). The experiment can be described thus: NVS_GPCR_hH1: NovaScreen (NVS) G Protein-Coupled Receptor Assay for human Histamine 1 Receptor (H1) (AID 2283268). In a few lines: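 Cell-free radioligand displacement at human H1 receptor, 1 h, filter scintillation counting; primary screen 25 uM in duplicate, hits in concentration series; loss of binding fitted vs DMSO.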
Chain of human Histamine 1 Receptor (H1), HRH1 (gene 3269) (P35367 whole entry, looked up): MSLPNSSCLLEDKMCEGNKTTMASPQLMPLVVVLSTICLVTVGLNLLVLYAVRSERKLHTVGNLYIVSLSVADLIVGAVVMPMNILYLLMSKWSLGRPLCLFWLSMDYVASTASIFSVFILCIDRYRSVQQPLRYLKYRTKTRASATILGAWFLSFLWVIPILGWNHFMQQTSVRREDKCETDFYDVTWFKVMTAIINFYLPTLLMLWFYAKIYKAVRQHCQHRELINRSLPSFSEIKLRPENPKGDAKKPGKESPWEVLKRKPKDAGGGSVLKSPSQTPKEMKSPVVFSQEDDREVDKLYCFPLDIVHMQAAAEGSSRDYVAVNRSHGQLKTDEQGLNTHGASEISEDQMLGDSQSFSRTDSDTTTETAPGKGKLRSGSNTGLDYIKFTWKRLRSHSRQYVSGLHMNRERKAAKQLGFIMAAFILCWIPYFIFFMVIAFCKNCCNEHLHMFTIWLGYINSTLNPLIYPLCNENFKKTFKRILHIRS

For experiment [10], the target named is D(1A) dopamine receptor (Homo sapiens) (UniProt P21728). The experiment is described as follows: NVS_GPCR_hDRD1: NovaScreen (NVS) G Protein-Coupled Receptor Assay for human Dopamine Receptor D1 (DRD1) (AID 2283269). In a few lines: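 Radioligand displacement binding on membranes/protein extracted from HEK293 expressing human D1, cell-free; read 1 h after dosing by filter-based scintillation counting. Primary screen in duplicate at 25 uM, actives followed up in concentration series; signal loss versus DMSO baseline.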
Chain of D(1A) dopamine receptor (Homo sapiens) (P21728 whole entry, looked up): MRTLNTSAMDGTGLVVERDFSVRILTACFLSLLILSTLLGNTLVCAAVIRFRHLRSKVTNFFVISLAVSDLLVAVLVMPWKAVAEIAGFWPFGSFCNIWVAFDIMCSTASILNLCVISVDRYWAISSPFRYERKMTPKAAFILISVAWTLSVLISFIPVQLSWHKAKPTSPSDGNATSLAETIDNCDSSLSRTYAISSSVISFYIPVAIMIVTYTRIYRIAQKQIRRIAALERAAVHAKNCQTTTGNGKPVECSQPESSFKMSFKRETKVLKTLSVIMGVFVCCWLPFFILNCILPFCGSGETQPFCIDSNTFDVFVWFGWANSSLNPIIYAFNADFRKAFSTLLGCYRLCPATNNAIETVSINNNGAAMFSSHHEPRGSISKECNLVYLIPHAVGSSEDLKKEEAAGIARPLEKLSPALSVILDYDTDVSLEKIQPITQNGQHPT

Experiment [11] deals with Muscarinic acetylcholine receptor M1 (Homo sapiens) (UniProt P11229). The experiment is described as follows: NVS_GPCR_hM1: NovaScreen (NVS) G Protein-Coupled Receptor Assay for human Muscarinic, M1 Receptor (AID 2283270). The essentials: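 Cell-free radioligand displacement using membrane protein extracted from CHO cells, read by filter-based scintillation counting 1 h after dosing. Loss of bound signal fitted versus DMSO; primary screen single concentration 25 uM in duplicate, actives followed by concentration series.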

The target of experiment [12] is Muscarinic acetylcholine receptor M3 (Homo sapiens) (UniProt P20309). The experiment can be described thus: NVS_GPCR_hM3: NovaScreen (NVS) G Protein-Coupled Receptor Assay for human Muscarinic, M3 Receptor (AID 2283272). The essentials: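 Radioligand displacement binding on human M3 receptor in CHO-derived membranes, 1 h incubation, filter-based scintillation counting. Primary screen in duplicate at 25 uM; actives followed up in concentration series; loss of signal versus DMSO.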

Experiment [13] deals with Muscarinic acetylcholine receptor M2 (Homo sapiens) (UniProt P08172). The experiment can be described thus: NVS_GPCR_hM2: NovaScreen (NVS) G Protein-Coupled Receptor Assay for human Muscarinic, M2 Receptor (AID 2283273). The essentials: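 Cell-free radioligand binding using membranes from CHO cells expressing the receptor; filter-based scintillation counting after 1 hour of compound exposure. Loss of specific binding relative to DMSO baseline; primary screen at 25 uM in duplicate, actives then run in concentration series.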
Chain of Muscarinic acetylcholine receptor M2 (Homo sapiens) (P08172 whole entry, looked up): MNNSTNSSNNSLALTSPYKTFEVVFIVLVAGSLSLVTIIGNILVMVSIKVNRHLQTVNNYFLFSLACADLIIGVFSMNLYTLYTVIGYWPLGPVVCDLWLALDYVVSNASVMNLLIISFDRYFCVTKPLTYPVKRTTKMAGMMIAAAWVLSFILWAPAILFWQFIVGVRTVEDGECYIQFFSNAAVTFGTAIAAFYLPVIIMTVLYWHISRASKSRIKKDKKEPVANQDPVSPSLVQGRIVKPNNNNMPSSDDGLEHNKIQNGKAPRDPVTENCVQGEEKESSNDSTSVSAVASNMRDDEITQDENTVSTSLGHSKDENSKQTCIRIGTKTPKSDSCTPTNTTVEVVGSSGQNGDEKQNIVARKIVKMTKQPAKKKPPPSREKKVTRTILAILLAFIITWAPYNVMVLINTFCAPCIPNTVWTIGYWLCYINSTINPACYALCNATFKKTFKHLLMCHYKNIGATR

Experiment [14] concerns the target human Muscarinic, M4 Receptor, CHRM4 (gene 1132) (UniProt P08173). The experiment is described as follows: NVS_GPCR_hM4: NovaScreen (NVS) G Protein-Coupled Receptor Assay for human Muscarinic, M4 Receptor (AID 2283274). The essentials:
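Cell-free radioligand displacement using CHO-derived human M4 receptor protein, 1 h after dosing; bound radioactivity by filtration and scintillation counting. Primary screen single 25 uM duplicate, actives followed in concentration series.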

Experiment [15] concerns the target Muscarinic acetylcholine receptor M5 (Homo sapiens) (UniProt P08912). The experiment is described as follows: NVS_GPCR_hM5: NovaScreen (NVS) G Protein-Coupled Receptor Assay for human Muscarinic, M5 Receptor (AID 2283275). The essentials: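 Radioligand displacement on CHO-derived membrane preparations, 1 h, filter-based scintillation counting. Single-concentration duplicate screen at 25 uM; hits (e.g. 30% inhibition) retested in singleton concentration-response up to 50 uM. Loss of binding fitted versus DMSO.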

Experiment [16] has as its target human Adenosine A2a Receptor (AdoRA2a), ADORA2A (gene 135) (UniProt P29274). The experiment can be described thus: NVS_GPCR_hAdoRA2a: NovaScreen (NVS) G Protein-Coupled Receptor Assay for human Adenosine A2a Receptor (AdoRA2a) (AID 2283256). In a few lines:
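Radioligand displacement on HEK293-derived membrane protein, cell-free; filter-based scintillation counting 1.5 hours after dosing, loss of signal vs DMSO. Single-point duplicate screen at 25 uM, actives retested in concentration series.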

In experiment [17] the target is human Leukotriene B4 Receptor 1 (LTB4-BLT1), LTB4R (gene 1241) (UniProt Q15722). The experiment is described as follows: NVS_GPCR_hLTB4_BLT1: NovaScreen (NVS) G Protein-Coupled Receptor Assay for human Leukotriene B4 Receptor 1 (LTB4-BLT1) (AID 2283271). The essentials:
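Radioligand displacement binding on receptor extracted from human neutrophils, cell-free, 1 h after dosing; filter-based scintillation counting. Primary screen in duplicate at 25 uM, actives retested in concentration-response up to 50 uM; loss of signal versus DMSO.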

Chain of human Adrenergic, Alpha 2c Receptor (Adra2C), ADRA2C (gene 152) (P18825 whole entry, looked up): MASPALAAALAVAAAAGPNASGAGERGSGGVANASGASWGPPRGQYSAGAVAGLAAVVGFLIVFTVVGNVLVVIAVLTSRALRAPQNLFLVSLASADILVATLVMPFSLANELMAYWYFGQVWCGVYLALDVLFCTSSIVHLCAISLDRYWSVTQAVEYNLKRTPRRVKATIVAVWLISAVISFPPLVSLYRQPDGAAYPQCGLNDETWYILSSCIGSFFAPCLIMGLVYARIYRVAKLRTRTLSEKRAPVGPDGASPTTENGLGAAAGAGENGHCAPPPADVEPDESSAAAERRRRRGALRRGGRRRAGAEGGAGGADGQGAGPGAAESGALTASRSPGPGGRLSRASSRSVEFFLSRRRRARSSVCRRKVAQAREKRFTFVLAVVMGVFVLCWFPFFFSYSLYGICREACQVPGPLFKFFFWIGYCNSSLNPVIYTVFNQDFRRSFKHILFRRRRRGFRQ
Chain of human Dopamine Receptor D4.4 (DRD4.4), DRD4 (gene 1815) (P21917 whole entry, looked up): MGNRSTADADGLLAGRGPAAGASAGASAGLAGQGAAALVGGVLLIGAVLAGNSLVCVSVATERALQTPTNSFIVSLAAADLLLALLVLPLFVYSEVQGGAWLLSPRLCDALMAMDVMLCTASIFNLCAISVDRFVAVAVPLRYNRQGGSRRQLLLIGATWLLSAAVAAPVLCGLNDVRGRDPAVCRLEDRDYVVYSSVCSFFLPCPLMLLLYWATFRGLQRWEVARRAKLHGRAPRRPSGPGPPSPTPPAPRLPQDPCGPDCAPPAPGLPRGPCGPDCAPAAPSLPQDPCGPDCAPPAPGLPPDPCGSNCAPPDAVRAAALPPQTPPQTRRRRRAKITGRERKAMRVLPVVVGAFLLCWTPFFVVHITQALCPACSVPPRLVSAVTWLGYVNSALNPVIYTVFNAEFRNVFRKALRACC
Chain of human Adrenergic, Beta 3 Receptor (Adrb3), ADRB3 (gene 155) (P13945 whole entry, looked up): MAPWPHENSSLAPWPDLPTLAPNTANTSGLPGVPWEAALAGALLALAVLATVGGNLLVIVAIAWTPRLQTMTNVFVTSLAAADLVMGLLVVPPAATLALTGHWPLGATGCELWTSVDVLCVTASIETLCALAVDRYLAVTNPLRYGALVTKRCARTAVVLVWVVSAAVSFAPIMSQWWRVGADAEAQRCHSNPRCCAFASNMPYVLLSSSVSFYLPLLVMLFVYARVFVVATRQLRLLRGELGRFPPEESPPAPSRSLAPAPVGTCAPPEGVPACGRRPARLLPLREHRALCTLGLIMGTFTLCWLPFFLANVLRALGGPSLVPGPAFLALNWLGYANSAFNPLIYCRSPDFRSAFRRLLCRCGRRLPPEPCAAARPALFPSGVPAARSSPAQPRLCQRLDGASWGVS
Chain of human Adrenergic, Alpha 2A Receptor (Adra2A), ADRA2A (gene 150) (P08913 whole entry, looked up): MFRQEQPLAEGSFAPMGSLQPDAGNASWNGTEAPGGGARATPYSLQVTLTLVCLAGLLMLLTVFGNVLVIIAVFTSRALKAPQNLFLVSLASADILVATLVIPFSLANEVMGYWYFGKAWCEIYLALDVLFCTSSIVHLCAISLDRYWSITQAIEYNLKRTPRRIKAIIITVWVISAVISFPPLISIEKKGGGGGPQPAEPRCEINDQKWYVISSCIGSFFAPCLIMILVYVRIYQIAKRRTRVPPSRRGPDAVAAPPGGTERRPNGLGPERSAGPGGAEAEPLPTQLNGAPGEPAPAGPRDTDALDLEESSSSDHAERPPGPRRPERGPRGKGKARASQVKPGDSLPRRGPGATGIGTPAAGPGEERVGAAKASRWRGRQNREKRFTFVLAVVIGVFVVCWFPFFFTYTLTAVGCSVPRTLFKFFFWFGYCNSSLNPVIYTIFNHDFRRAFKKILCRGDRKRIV
Chain of human Adenosine A2a Receptor (AdoRA2a), ADORA2A (gene 135) (P29274 whole entry, looked up): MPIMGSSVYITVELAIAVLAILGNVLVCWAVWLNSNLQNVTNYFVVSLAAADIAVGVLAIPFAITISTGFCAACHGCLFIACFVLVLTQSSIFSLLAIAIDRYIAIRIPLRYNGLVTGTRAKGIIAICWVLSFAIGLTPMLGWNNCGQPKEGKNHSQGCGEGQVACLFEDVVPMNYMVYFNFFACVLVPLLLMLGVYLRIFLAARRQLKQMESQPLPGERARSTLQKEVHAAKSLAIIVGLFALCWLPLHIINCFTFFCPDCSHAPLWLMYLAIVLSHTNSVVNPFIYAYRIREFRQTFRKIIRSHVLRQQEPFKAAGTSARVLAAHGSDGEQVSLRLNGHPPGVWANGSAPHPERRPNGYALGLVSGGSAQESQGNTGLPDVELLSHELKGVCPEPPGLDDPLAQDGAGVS
Chain of human Adrenergic, Beta 1 Receptor (Adrb1), ADRB1 (gene 153) (P08588 whole entry, looked up): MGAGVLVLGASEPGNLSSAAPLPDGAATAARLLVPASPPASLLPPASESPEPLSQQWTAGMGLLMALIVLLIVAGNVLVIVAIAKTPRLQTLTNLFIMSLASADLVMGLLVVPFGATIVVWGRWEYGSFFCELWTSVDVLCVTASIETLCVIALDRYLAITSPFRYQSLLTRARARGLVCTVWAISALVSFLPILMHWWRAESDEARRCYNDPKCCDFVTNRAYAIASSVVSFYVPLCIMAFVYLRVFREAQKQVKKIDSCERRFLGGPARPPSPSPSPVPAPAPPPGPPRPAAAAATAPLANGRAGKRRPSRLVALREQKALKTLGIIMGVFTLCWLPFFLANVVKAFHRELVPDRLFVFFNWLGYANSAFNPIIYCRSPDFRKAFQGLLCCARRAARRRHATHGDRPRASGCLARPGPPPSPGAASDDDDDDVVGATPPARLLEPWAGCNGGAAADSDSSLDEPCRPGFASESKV
Chain of human Muscarinic, M4 Receptor, CHRM4 (gene 1132) (P08173 whole entry, looked up): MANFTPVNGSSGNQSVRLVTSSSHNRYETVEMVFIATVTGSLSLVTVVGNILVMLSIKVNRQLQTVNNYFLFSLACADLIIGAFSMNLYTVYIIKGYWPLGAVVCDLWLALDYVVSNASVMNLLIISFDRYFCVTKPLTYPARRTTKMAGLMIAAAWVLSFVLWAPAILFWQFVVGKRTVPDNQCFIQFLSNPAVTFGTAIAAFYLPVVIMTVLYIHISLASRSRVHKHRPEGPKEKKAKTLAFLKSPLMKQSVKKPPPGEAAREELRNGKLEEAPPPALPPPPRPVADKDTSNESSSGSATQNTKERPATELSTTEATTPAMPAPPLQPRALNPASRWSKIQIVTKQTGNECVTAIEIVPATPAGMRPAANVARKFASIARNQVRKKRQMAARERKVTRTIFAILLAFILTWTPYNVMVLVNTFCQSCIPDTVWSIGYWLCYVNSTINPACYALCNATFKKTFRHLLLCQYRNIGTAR

For `CC(C)CC(C)(O)C#CC(C)(O)CC(C)C` (stereo not drawn), the call in experiment [1] was inactive.
For the compound `CCOC(=O)COc1ccc2c(c1)CC(NCC(O)c1cccc(Cl)c1)CC2` (stereo not drawn), the AC50 is 7.53 µM (active) in experiment [2]; 3.33 µM (active) in experiment [3]; 3.81 µM (active) in experiment [4]; 0.0827 µM (active) in experiment [5]; 17.9 µM (active) in experiment [1]; 22.9 µM (active) in [6]. In addition, the AC50 in [8] was 2.33 µM (active); in experiment [9] it was 20.1 µM (active); in [10], 22.9 µM (active); in experiment [11], 4.73 µM (active); in experiment [12], 3.78 µM (active); in experiment [13] it was 3.68 µM (active). In addition, the half-maximal activity concentration (AC50) in experiment [14] was 1.92 µM (active); in experiment [15] it was 3.75 µM (active). Besides, in [7], the call was inactive.
As for `O=P(OC(CCl)CCl)(OC(CCl)CCl)OC(CCl)CCl`, in experiment [9], the AC50 is 19.8 µM (active). For the same compound, the outcome in [10] was inactive.
Consider `CCOC(=O)c1ccc(C2CCC(NC[C@H](O)COc3ccc(O)c(NS(C)(=O)=O)c3)CC2)cc1` (stereo partly drawn), for which the AC50 was 12.1 µM (active) in experiment [16]; 31.1 µM (active) in experiment [2]; 1.84 µM (active) in experiment [3]; 7.95 µM (active) in [4]; 0.24 µM (active) in experiment [5]; 7.77 µM (active) in [1]. The AC50 is 11.3 µM (active) in experiment [6]; 0.0174 µM (active) in experiment [8]; 18.6 µM (active) in experiment [9]; 21.9 µM (active) in [10]; 12.7 µM (active) in experiment [11]; 18 µM (active) in experiment [12]. Besides, the AC50 was 4.31 µM (active) in experiment [13], 11.9 µM (active) in [14] and 3.42 µM (active) in experiment [15].
In the case of `Oc1ccc2c(c1)-c1ccccc1C2`, the AC50 in [16] was 25 µM (active).
`Cc1ccc(S(=O)(=O)O)cc1C`: the outcome in experiment [17] was inactive.
For the compound `O=c1[nH]c2ccc(S(=O)CCN3CCC(Cc4ccc(F)cc4)CC3)cc2o1` (stereo not drawn), the AC50 in experiment [2] was 0.837 µM (active); in [4] it was 1.96 µM (active); in [6], 2.51 µM (active); in experiment [8], 13.5 µM (active); in [9] it was 0.522 µM (active); in experiment [10] it was 1.23 µM (active).
As for `CCn1nc(Cc2ccccc2)cc1C1CCN(C[C@H]2C[C@H](N(C)[C@@H](C(=O)O)C(C)C)C[C@@H]2c2cccc(F)c2)CC1`, the compound was classed as inactive in experiment [1] and in experiment [8].

A word on the AC50: it is the concentration at which the activity in the assay is half-maximal.
